# Test results as given in PubChem BioAssay (Tox21).
# Several values for one entry are separate records, joined by “and”; a condition that tells them apart may be missing. Equal values may be shown once. Results filed as inconclusive are left out. Entries that show only a call come without a potency. Some structures have more than one record in an assay (separate samples or runs), and their calls can disagree. Activity calls are given as the source filed them. Unless noted, calls follow the shape of the dose curve; as a rule, active = well fitted curve in the direction sought with a large enough effect in the repeat runs; inconclusive = weak or mixed curves; inactive = no such curve, though single readings can be large; an effect the other way counts as inactive or inconclusive.
# How the values were obtained:
# [1] = biological target: Acetylcholinesterase (Homo sapiens) (UniProt P22303); assay: Acetylcholinesterase (AChE) small molecule antagonists: enzyme-based qHTS assay (AID 1347397; calls by dose curve; also: nearly all actives have a fitted effect of over 55% in size); conditions: Potency: AChE enzyme activity inhibition
# Summary of the method: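 Human recombinant acetylcholinesterase; substrate acetylthiocholine; thiocholine quantified with DTNB (colorimetric). Compound preincubation 30 min RT; reaction 10 min RT.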
# [2] = biological target: Acetylcholinesterase (Homo sapiens) (UniProt P22303); assay: Acetylcholinesterase (AChE) small molecule antagonists: fluorescence cell-based qHTS assay (AID 1347398; calls by dose curve; also: nearly all actives have a fitted effect of over 50% in size); conditions: Potency: AChE activity
# Summary of the method: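 Thiocholine generated from acetylthiocholine by SH-SY5Y cell AChE is detected with Thiolite Green (Ex/Em 490/520 nm) after 40 min at room temperature, following 30 min compound pretreatment at 37 C.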
# [3] = biological target: Acetylcholinesterase (Homo sapiens) (UniProt P22303); assay: Acetylcholinesterase (AChE) small molecule antagonists: enzyme-based qHTS assay with human liver microsomes (AID 1347399; calls by dose curve; also: nearly all actives have a fitted effect of over 60% in size); conditions: Potency: qHTS inhibition
# Summary of the method: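 Recombinant human AChE (50 mU/mL in the enzyme mix) and human liver microsomes (0.25 mg/mL final) were preincubated with compound and NADPH (0.25 mg/mL final) for 30 min at 37 C. Acetylthiocholine/DTNB was then added; thiocholine was read colorimetrically after 10 min at room temperature.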
# [4] = biological target: Cytochrome P450 2D6 (Homo sapiens) (UniProt P10635); assay: Cytochrome P450 Family 2 Subfamily D Member 6 (CYP2D6) small molecule antagonists: luciferase reporter qHTS assay (AID 1671196); also: nearly all actives have a fitted effect of over 50% in size
# Summary of the method: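 Read-out is luminescence from luciferin formed by CYP2D6 turnover of a proluciferin substrate, recorded as relative luminescence units. Reactions ran 1 h at room temperature after NADPH regeneration solution was added.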
# [5] = biological target: Cytochrome P450 2C19 (Homo sapiens) (UniProt P33261); assay: Cytochrome P450 Family 2 Subfamily C Member 19 (CYP2C19) small molecule antagonists: luciferase reporter qHTS assay (AID 1671197); also: nearly all actives have a fitted effect of over 65% in size
# Summary of the method: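 Light output is proportional to CYP2C19 activity: proluciferin substrate is converted to luciferin, then detected by a luciferin detection reagent that also stops the 1 h, 37C NADPH-driven reaction. Ketoconazole serves as positive control.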
# [6] = biological target: Cytochrome P450 2C9 (Homo sapiens) (UniProt P11712); assay: Cytochrome P450 Family 2 Subfamily C Member 9 (CYP2C9) small molecule antagonists: luciferase reporter qHTS assay (AID 1671198); also: nearly all actives have a fitted effect of over 50% in size
# Summary of the method: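 CYP2C9 activity was measured with a P450-Glo proluciferin substrate. Enzyme–substrate mix was held with compound for 10 min at room temperature, then NADPH regeneration solution was added for 1 h at 37C. Luciferin product was read as luminescence.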
# [7] = biological target: Cytochrome P450 1A2 (Homo sapiens) (UniProt P05177); assay: Cytochrome P450 Family 1 Subfamily A Member 2 (CYP1A2) small molecule antagonists: luciferase reporter qHTS assay (AID 1671199); also: nearly all actives have a fitted effect of over 50% in size
# Summary of the method: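 P450-Glo CYP1A2, 1536-well qHTS: enzyme/proluciferin substrate + cpd (DMSO), 10 min RT; NADPH regen, 1 h RT; detection reagent, 20 min; luminescence, RLU.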
# [8] = biological target: Voltage-gated inwardly rectifying potassium channel KCNH2 (Homo sapiens) (UniProt Q12809); assay: Human Ether-a-go-go-Related Gene (hERG) channel small molecule antagonists: fluorescence cell-based qHTS assay (AID 1671200); also: nearly all actives have a fitted effect of over 50% in size
# Summary of the method: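 Kinetic two-minute fluorescence traces, sampled at 1 s, were collected following thallium stimulus of U2OS cells (1000 per well) that had been cultured overnight at 37 C and loaded with FluxOR II.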
# [9] = biological target: Cytochrome P450 3A4 (Homo sapiens) (UniProt P08684); assay: Cytochrome P450 Family 3 Subfamily A Member 4 (CYP3A4) small molecule antagonists: luciferase reporter qHTS assay (AID 1671201); also: nearly all actives have a fitted effect of over 50% in size
# Summary of the method: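 Proluciferin-to-luciferin conversion by CYP3A4, NADPH-regenerated, 1 h RT; luminescence read as RLU. Ketoconazole as control.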
# Potency is read from the fitted curve at half-maximal effect.
# Sequence of Acetylcholinesterase (Homo sapiens) (P22303 whole entry, looked up): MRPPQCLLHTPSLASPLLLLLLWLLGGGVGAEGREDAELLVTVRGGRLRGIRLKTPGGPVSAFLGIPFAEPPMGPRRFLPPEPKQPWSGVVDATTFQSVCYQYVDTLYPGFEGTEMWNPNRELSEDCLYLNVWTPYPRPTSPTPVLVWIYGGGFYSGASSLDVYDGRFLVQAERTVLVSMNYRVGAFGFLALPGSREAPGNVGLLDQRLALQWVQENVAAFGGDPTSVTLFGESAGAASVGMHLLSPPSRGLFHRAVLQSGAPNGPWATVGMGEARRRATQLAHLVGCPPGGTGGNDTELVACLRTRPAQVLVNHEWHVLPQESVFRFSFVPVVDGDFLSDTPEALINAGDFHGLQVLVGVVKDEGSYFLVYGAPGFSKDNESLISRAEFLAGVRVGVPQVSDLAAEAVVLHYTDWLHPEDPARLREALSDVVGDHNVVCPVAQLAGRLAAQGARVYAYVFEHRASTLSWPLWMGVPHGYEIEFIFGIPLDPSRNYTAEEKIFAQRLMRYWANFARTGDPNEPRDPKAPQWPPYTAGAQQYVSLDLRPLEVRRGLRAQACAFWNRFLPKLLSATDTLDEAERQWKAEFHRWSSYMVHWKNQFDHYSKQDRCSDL
# Sequence of Cytochrome P450 3A4 (Homo sapiens) (P08684 whole entry, looked up): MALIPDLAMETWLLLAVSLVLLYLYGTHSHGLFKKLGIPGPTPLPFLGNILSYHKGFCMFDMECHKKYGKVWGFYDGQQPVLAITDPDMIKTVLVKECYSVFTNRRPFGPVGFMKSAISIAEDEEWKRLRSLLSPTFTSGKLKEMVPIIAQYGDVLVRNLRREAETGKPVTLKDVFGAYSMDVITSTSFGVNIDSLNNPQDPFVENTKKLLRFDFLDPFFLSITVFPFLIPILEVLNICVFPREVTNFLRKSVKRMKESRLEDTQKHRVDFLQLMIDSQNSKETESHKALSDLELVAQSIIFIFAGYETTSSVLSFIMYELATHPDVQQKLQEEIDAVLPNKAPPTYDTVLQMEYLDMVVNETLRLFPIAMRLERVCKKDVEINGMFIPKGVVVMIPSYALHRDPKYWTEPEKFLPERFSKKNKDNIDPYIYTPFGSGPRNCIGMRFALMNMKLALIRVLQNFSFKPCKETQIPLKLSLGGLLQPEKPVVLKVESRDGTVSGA
# Sequence of Voltage-gated inwardly rectifying potassium channel KCNH2 (Homo sapiens) (Q12809 whole entry, looked up): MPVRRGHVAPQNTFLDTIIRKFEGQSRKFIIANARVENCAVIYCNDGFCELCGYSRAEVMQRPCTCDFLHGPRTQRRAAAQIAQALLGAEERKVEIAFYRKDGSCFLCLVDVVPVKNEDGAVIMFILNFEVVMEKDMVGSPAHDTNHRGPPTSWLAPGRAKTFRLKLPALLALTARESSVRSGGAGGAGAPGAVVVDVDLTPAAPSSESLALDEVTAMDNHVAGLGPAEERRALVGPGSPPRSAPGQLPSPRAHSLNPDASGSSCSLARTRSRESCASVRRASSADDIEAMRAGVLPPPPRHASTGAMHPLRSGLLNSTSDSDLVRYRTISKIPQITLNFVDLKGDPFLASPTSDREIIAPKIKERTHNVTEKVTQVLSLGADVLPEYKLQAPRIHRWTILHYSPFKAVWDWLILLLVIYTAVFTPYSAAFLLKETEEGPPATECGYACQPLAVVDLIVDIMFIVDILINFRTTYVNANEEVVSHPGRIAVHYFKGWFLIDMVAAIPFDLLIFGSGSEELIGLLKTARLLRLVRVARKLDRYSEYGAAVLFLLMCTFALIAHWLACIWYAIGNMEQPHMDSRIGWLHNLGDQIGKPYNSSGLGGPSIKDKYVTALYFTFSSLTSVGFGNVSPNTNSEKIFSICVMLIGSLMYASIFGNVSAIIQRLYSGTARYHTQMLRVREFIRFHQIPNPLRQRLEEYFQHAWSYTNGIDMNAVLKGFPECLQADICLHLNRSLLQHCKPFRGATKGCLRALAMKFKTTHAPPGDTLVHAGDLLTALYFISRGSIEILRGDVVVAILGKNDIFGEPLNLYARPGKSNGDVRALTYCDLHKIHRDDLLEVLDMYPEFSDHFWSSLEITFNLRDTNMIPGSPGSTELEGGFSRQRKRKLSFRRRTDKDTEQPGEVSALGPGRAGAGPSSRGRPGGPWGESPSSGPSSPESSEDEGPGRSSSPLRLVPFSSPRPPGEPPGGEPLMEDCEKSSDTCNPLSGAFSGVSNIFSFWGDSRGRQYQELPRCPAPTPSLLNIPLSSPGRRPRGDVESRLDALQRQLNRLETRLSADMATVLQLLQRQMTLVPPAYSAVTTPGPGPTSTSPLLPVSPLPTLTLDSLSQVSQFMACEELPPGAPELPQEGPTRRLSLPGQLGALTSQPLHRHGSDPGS
# Sequence of Cytochrome P450 2D6 (Homo sapiens) (P10635 whole entry, looked up): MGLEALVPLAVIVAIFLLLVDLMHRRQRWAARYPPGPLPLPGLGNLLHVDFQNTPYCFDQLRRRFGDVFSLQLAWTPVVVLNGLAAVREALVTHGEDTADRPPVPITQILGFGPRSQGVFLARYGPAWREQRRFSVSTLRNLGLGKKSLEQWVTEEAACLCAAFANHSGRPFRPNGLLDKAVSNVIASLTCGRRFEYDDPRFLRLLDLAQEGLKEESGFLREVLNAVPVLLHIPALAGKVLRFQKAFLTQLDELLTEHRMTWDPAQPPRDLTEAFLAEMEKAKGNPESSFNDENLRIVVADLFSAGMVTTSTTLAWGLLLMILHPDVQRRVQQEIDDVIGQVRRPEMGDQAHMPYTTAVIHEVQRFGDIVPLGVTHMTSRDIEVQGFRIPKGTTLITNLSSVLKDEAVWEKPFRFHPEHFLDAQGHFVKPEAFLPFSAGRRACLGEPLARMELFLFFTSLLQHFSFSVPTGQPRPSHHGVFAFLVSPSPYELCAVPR
# Sequence of Cytochrome P450 1A2 (Homo sapiens) (P05177 whole entry, looked up): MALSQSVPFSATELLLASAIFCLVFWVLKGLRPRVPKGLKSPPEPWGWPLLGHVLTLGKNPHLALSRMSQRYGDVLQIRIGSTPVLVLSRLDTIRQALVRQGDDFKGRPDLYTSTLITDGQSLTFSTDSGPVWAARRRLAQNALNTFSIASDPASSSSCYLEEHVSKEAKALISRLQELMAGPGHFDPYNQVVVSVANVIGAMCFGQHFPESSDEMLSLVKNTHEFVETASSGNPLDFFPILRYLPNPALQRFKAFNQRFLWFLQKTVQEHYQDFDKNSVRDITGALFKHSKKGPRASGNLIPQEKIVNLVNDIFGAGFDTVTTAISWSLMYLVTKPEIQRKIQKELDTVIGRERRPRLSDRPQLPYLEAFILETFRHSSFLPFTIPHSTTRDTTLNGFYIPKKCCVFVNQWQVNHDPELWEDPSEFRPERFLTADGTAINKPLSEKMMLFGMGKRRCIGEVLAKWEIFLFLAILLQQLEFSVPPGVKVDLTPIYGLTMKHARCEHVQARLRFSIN
# Sequence of Cytochrome P450 2C19 (Homo sapiens) (P33261 whole entry, looked up): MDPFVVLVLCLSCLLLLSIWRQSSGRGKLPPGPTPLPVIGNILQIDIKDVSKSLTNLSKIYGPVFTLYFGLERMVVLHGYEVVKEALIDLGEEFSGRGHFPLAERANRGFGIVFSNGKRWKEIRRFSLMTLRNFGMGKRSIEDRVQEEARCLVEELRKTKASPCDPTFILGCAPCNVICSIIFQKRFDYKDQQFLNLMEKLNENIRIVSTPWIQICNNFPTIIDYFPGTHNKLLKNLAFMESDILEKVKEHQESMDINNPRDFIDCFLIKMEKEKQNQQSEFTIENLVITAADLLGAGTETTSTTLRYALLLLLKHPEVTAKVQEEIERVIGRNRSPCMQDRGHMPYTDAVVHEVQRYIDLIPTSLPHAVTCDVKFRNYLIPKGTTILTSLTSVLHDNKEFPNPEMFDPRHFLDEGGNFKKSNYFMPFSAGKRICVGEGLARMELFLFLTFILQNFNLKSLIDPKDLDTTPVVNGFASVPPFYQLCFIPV
# Sequence of Cytochrome P450 2C9 (Homo sapiens) (P11712 whole entry, looked up): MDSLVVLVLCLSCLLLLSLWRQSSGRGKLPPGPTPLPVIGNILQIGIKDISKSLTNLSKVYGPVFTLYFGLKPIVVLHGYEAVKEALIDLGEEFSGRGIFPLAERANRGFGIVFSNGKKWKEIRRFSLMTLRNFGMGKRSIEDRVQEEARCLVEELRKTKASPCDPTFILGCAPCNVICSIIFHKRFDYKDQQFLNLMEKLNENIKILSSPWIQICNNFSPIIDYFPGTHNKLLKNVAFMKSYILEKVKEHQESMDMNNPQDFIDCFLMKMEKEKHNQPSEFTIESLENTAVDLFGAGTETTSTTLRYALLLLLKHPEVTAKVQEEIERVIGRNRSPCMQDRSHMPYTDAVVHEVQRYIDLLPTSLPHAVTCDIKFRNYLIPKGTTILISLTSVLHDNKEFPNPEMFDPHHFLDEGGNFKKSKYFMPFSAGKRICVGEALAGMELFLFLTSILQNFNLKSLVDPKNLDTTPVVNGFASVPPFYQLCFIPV
Structure (SMILES),Potency [1],Potency [2],Potency [3],Potency [4],Potency [5],Potency [6],Potency [7],Potency [8],Potency [9]
O=[N+]([O-])c1ccc(Cl)c(Cl)c1Cl,inactive,inactive,inactive,inactive,55.6 µM (active),inactive,8.8 µM (active),inactive,inactive
Clc1ccc(C(c2ccc(Cl)cc2)C(Cl)Cl)cc1,inactive,inactive,inactive,64.3 µM (active),181 nM (active) and 113 nM (active),5.11 µM (active) and 6.33 µM (active),6.43 µM (active) and 8.94 µM (active),24.9 µM (active) and 19.5 µM (active),inactive
Nc1nc(N)nc(Cl)n1,inactive,inactive,inactive,inactive,inactive,inactive,inactive,inactive,inactive
CNC(=O)Oc1cc(C)cc(C(C)C)c1,399 nM (active),0.178 µM (active),5.03 µM (active),39.9 µM (active),20 µM (active),inactive,20 µM (active),inactive,inactive
COC(=O)c1cc(Oc2ccc(Cl)cc2Cl)ccc1[N+](=O)[O-],inactive,inactive,inactive,22.4 µM (active),2.52 µM (active),7.1 µM (active),15.9 µM (active),17.4 µM (active),inactive
C=CC(=C)C,inactive,inactive,inactive,inactive,inactive,inactive,inactive,inactive,inactive
COc1ccc2c(c1OC)C(=O)O[C@@H]2[C@H]1c2cc3c(cc2CCN1C)OCO3,inactive,inactive,inactive,35.2 µM (active),3.95 µM (active),5.58 µM (active),31.4 µM (active),21.7 µM (active),
[F][Sn]([c]1ccccc1)([c]1ccccc1)[c]1ccccc1,inactive,inactive,inactive,2.83 µM (active),3.99 µM (active),2 µM (active),inactive,3.09 µM (active),
CC(C)[C@@H](Nc1ccc(C(F)(F)F)cc1Cl)C(=O)OC(C#N)c1cccc(Oc2ccccc2)c1 (stereo not given in full),inactive,inactive,inactive,inactive,10.8 µM (active),6.09 µM (active),inactive,inactive,
O=S1OCC2C(CO1)C1(Cl)C(Cl)=C(Cl)C2(Cl)C1(Cl)Cl (stereo not given),inactive,inactive,inactive,4 µM (active),3.18 µM (active) and 3.56 µM (active),35.6 µM (active) and 31.7 µM (active),inactive,21.9 µM (active) and 27.5 µM (active),283 nM (active) and 633 nM (active)
Oc1ccc([C@H]2CNCc3c2ccc(O)c3O)cc1O,inactive,30.9 µM (active),inactive,34.7 µM (active),38.9 µM (active),13.8 µM (active),inactive,inactive,inactive
N#Cc1ccc(N(CC(N)=O)CC(F)(F)F)cc1C(F)(F)F,inactive,inactive,inactive,31.7 µM (active),79.6 µM (active),35.6 µM (active),39.9 µM (active),inactive,
O=C(N[C@H]1N=C(c2ccccc2F)c2cccc3c2N(CC3)C1=O)c1cc2ccccc2[nH]1,inactive,inactive,inactive,inactive,inactive,7.76 µM (active),inactive,7.56 µM (active),inactive
O=S1(=O)OCC2C(CO1)C1(Cl)C(Cl)=C(Cl)C2(Cl)C1(Cl)Cl (stereo not given),inactive,inactive,inactive,inactive,1.59 µM (active),15.9 µM (active),31.7 µM (active),17.4 µM (active),0.224 µM (active)
CC(O)C(=O)[O][Hg][c]1ccccc1 (stereo not given),inactive,79.6 µM (active),inactive,0.448 µM (active),6.33 µM (active),1.78 µM (active),17.8 µM (active),17.4 µM (active),6.33 µM (active)
CC(C)NCC(O)c1ccccc1Cl (stereo not given),inactive,inactive,inactive,7.76 µM (active),inactive,inactive,inactive,inactive,inactive
CCCCN(CCCC)C(=S)[S-].CCCCN(CCCC)C(=S)[S-].[Ni+2],inactive,inactive,inactive,inactive,inactive,inactive,inactive,inactive,inactive
C[C@]12CC[C@H]3[C@@H](CCC4=CC(=O)CC[C@@H]43)[C@@H]1CC[C@@H]2OC(=O)CCc1ccco1,inactive,inactive,inactive,inactive,inactive,17.4 µM (active),inactive,10.7 µM (active),
CC(Cc1ccccc1)N(C)Cc1ccco1 (stereo not given),inactive,inactive,inactive,0.776 µM (active),7.76 µM (active),inactive,inactive,inactive,inactive
CCCCCCCCCCCCCCn1cc[n+](C)c1,50.4 µM (active) and 70.2 µM (active) and inactive,20.1 µM (active) and 31.4 µM (active) and inactive,inactive,1.13 µM (active) and 1.25 µM (active),40 µM (active) and 78.8 µM (active),11.3 µM (active),40 µM (active) and 62.6 µM (active),3.9 µM (active) and 6.84 µM (active) and inactive,40 µM (active)
